This note sets out measurements from PubChem BioAssay.

Broadly, the inhibition is the drop in the measured response relative to a control, in per cent.

A number with no mark means an inactive call. The rule behind the calls is not given here.

The assay deals with Pantothenate synthetase (Mycobacterium tuberculosis (strain ATCC 25618 / H37Rv)) (UniProt P9WIL5). In words: Coupled enzyme confirmation of inhibitors against recombinant Mtb PanC (AID 375).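 Note: 0% = full reaction with vehicle and 100% = no enzyme background.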 To be noted: coupled enzyme assay; at 10 µM, stronger effect = higher value.
Chain of Pantothenate synthetase (Mycobacterium tuberculosis (strain ATCC 25618 / H37Rv)) (P9WIL5 whole entry, looked up): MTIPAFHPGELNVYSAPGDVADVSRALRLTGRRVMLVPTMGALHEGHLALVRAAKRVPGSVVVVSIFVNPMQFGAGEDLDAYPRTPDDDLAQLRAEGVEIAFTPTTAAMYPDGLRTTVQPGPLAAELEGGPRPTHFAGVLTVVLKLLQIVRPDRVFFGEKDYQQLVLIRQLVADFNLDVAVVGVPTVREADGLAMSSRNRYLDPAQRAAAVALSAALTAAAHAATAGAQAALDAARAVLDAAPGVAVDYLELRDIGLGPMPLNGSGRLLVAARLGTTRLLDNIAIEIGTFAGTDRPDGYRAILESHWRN
In the case of `CCOC(=O)c1c(NC(=O)OC)sc2c1CCC2`, the inhibition was 0%.
In the case of `CCCc1c(O)nc(SCC(=O)NCCc2ccc(OC)c(OC)c2)[nH]c1=O` it was 0%; in that of `CC(=O)CCc1ccc(OCCCCn2cncn2)cc1`, 0%.
Under `CCCCOC(=O)c1cccc(NC(=O)CC)c1` stands 0%.
In the case of `Cc1ccc(S(=O)(=O)NCCc2ccncc2)cc1` it was 2%; in that of `CC(C)n1c(CN2CCN(C)CC2)nc2c1c(=O)n(C)c(=O)n2C`, 0%; in that of `COc1ccc(C(=O)N(CCCO)Cc2cc3c(C)ccc(C)c3[nH]c2=O)cc1OC`, 0%.
Turning to `Cc1ccc2nc(NC(=O)C3CCN(S(=O)(=O)c4cccc5nsnc45)CC3)sc2c1`, the inhibition is 4%.
Under `O=C1NC(c2ccco2)Nc2ccccc21` (stereo not given) stands 0%; under `O=C1OCCC1Sc1ncnc2sc3c(c12)CCC3` (stereo not given), 0%.
Turning to `COc1cc(C(=O)N2CCC(NC(=O)C(Cc3ccc(C)cc3)NC(C)=O)CC2)cc(OC)c1OC` (stereo not given), the inhibition was 3%.
For `O=C(Nc1ccccc1C(=O)N1CCN(c2ccccc2)CC1)c1ccco1`, the inhibition was 0%.
In the case of `Cn1c(SCC(=O)N2CCOCC2)nnc1-c1cnccn1` it was 0%.
Under `O=C(O)c1cnn2c1NC(c1ccc(F)cc1)CC2C(F)(F)F` (stereo not given) stands 2%; under `COc1cccc(-c2cc(C(F)(F)F)n3ncc(C(=O)O)c3n2)c1`, 0%; under `CCOC(=O)N1CCN(C(=O)c2ccc(CS(=O)(=O)c3c(Cl)cccc3Cl)o2)CC1`, 0%.
Under `NC1=NC(c2ccc(Br)cc2)n2c(nc3ccccc32)N1` (stereo not given) stands 0%; under `Cc1cc(NC(=O)CSc2nc3ccsc3c(=O)n2NC(=O)c2ccccc2)no1`, 1%; under `COc1ccc(NC(=O)c2cc(C(C)C)on2)c(OC)c1`, 0%.
Turning to `CCCNC(=O)c1cc(S(=O)(=O)N2CCc3ccccc32)ccc1F`, the inhibition was 0%.
In the case of `c1cncc(-c2nnc3n2N=C(c2cccs2)CS3)c1` it was 6%.
Under `O=C(O)CCC1(C(=O)O)OCCc2ccccc21` (stereo not given) stands 8%; under `Nc1c(Sc2ccccc2)c(=O)[nH]c(=O)n1Cc1ccccc1`, 0%; under `O=C(Nc1ccc(-c2noc(-c3cccs3)n2)cc1)c1cccnc1`, 0%.
Under `Cc1ccccc1NC(=O)C1Cc2ccccc2C(=O)O1` (stereo not given) stands 0%; under `CN(C)S(=O)(=O)c1ccc(C(=O)Nc2ccccc2C(=O)O)cc1`, 8%.
On to `O=C(NCc1ccccn1)Nc1ccc2c(c1)OCO2`, for which the inhibition is 4%.
Turning to `CCOc1ccccc1C1CC(=O)Nc2cc3c(cc21)OCO3` (stereo not given), the inhibition was 0%.
In the case of `COc1ccccc1NC(=O)c1ccc(NC(=O)CSc2nnnn2C)cc1` it was 1%; in that of `CC(=O)c1cc2c(=O)c3cc(C)ccc3oc2nc1C`, 0%.
Under `Cn1c2c(c(=O)n(C)c1=O)C(c1cccc(Br)c1)C1C(=O)c3ccccc3C1=N2` (stereo not given) stands 9%.
In the case of `COC(=O)C1=C(C)Nc2ncnn2C1c1ccco1` (stereo not given) it was 0%; in that of `O=C(c1ccco1)N1CCN(c2c(-c3ccccc3)c3cc(Cl)ccc3[nH]c2=O)CC1`, 5%; in that of `COc1ccc(OC)c(NC(=O)Cc2coc3ccc(C)cc23)c1`, 6%.
Consider `CCn1c(=O)c(=O)[nH]c2cc(C(=O)N3CCN(c4ccccc4F)CC3)ccc21`, for which the inhibition is 4%.
For the molecule `OC(CCN1CCCC1)(c1ccccc1)C1CCCCC1` (stereo not given), the inhibition is 1%.
Under `O=C(COc1ccc(S(=O)(=O)NC2CCCCC2)cc1)NCc1ccccn1` stands 0%; under `COc1ccc(-c2onc(C)c2-c2ccccc2)c(O)c1`, 3%; under `O=C(c1ccc2c(c1)[nH]c(=S)n1c3ccccc3nc21)N1CCN(c2ncccn2)CC1`, 8%.
Under `Cc1c(Br)c(C(F)(F)F)nn1CC(=O)NCCN1CCOCC1` stands 0%.
